# Experimental data reported in article PMC8384837, “Expanding the binding specificity for RNA recognition by a PUF domain”.
# Substitutions are numbered along the chain they refer to.
# Experiments:
# Experiment in all cases: yeast three-hybrid, YBZ-1, SC-Leu-His + 0.5 mM 3-AT, 4 days
# Conditions in all cases: tags: N-Gal4 AD-HA kept; label: inside an RPR1-promoter hybrid RNA with tandem MS2 sites; ssRNA
# PUM1 PUF domain R7-RGQ = PUM1 PUF domain R7-RGQ (Homo sapiens, UniProt Q14671 828-1176, S1079R;N1080G;E1083Q)
# In short: (§1)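 Pumilio-1 PUF domain libraries, randomized at the three base-contacting residues of each repeat, were co-expressed with matching RNA elements from a centromeric plasmid in strain YBZ-1, which carries a LexA–MS2 coat fusion and a HIS3 reporter. Transformants grew for four days on SC-Leu (input) or on SC-Leu-His + 0.5 mM 3-AT (selection), and the repeat regions were PCR-amplified and Illumina-sequenced. The interaction score is the log change in variant frequency from input to selection. That logarithm is base 2, with a pseudocount of 1 where a variant was absent.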
# PUM1 PUF domain R7-KHR = PUM1 PUF domain R7-KHR (Homo sapiens, UniProt Q14671 828-1176, S1079K;N1080H;E1083R)
# In short: as §1
# PUM1 PUF domain R3-RSL = PUM1 PUF domain R3-RSL (Homo sapiens, UniProt Q14671 828-1176, C935R;R936S;Q939L)
# In short: as §1
# PUM1 PUF domain R3-QRG = PUM1 PUF domain R3-QRG (Homo sapiens, UniProt Q14671 828-1176, C935Q;Q939G)
# In short: as §1
# PUM1 PUF domain R3-RAD = PUM1 PUF domain R3-RAD (Homo sapiens, UniProt Q14671 828-1176, C935R;R936A;Q939D)
# In short: as §1
# PUM1 PUF domain R3-FYA = PUM1 PUF domain R3-FYA (Homo sapiens, UniProt Q14671 828-1176, C935F;R936Y;Q939A)
# In short: as §1
# PUM1 PUF domain R5-ERL = PUM1 PUF domain R5-ERL (Homo sapiens, UniProt Q14671 828-1176, C1007E;Q1011L)
# In short: as §1
# PUM1 PUF domain R3-WFE = PUM1 PUF domain R3-WFE (Homo sapiens, UniProt Q14671 828-1176, C935W;R936F;Q939E)
# In short: as §1
# PUM1 PUF domain R3-TTE = PUM1 PUF domain R3-TTE (Homo sapiens, UniProt Q14671 828-1176, C935T;R936T;Q939E)
# In short: as §1
# PUM1 PUF domain R5-KMW = PUM1 PUF domain R5-KMW (Homo sapiens, UniProt Q14671 828-1176, C1007K;R1008M;Q1011W)
# In short: as §1
# PUM1 PUF domain R6-FRI = target: T1, PUM1 PUF domain R6-FRI (Homo sapiens, UniProt Q14671 828-1176, N1043F;Y1044R;Q1047I)
# T1 sequence: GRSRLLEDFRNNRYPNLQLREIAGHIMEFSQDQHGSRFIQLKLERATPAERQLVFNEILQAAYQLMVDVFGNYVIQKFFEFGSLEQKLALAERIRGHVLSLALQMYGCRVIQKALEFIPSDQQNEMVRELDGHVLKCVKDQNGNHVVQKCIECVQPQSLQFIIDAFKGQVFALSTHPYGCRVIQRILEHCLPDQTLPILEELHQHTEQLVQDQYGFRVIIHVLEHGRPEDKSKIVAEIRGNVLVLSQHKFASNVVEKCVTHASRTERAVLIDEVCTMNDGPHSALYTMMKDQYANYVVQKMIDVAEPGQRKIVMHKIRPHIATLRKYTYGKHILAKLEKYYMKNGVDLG
# In short: as §1
# PUM1 PUF domain R4-ALY = PUM1 PUF domain R4-ALY (Homo sapiens, UniProt Q14671 828-1176, N971A;H972L;Q975Y)
# In short: as §1
# PUM1 PUF domain R6-LWM = target: T2, PUM1 PUF domain R6-LWM (Homo sapiens, UniProt Q14671 828-1176, N1043L;Y1044W;Q1047M)
# T2 sequence: T1 sequence with F216L, R217W, I220M
# In short: as §1
# PUM1 PUF domain R6-NHW = target: T3, PUM1 PUF domain R6-NHW (Homo sapiens, UniProt Q14671 828-1176, Y1044H;Q1047W)
# T3 sequence: T1 sequence with F216N, R217H, I220W
# In short: as §1
# PUM1 PUF domain R4-PWV = PUM1 PUF domain R4-PWV (Homo sapiens, UniProt Q14671 828-1176, N971P;H972W;Q975V)
# In short: as §1
# PUM1 PUF domain R4-APG = PUM1 PUF domain R4-APG (Homo sapiens, UniProt Q14671 828-1176, N971A;H972P;Q975G)
# In short: as §1
# PUM1 PUF domain R8-RHM = PUM1 PUF domain R8-RHM (Homo sapiens, UniProt Q14671 828-1176, N1122R;Y1123H;Q1126M)
# In short: as §1
# PUM1 PUF domain R5-KTV = PUM1 PUF domain R5-KTV (Homo sapiens, UniProt Q14671 828-1176, C1007K;R1008T;Q1011V)
# In short: as §1
# PUM1 PUF domain R5-RGM = PUM1 PUF domain R5-RGM (Homo sapiens, UniProt Q14671 828-1176, C1007R;R1008G;Q1011M)
# In short: as §1
# PUM1 PUF domain R5-KNW = PUM1 PUF domain R5-KNW (Homo sapiens, UniProt Q14671 828-1176, C1007K;R1008N;Q1011W)
# In short: as §1
sequence,measurement,setting,value
GGCUAGAACUAGUGGAUCCCCCGGCGCCCGGCGGCUCGAGCCCGGGUAAGUCUAAAUAGUCUGCAUGCCGCCGGGCGCCAUGCCUGCAGGUCGACUCUAGAAAACAUG,binding signal,PUM1 PUF domain R7-RGQ,4.22 log2 enrichment (interaction score)
same,binding signal,PUM1 PUF domain R7-KHR,5.64 log2 enrichment (interaction score)
GGCUAGAACUAGUGGAUCCCCCGGCGCCCGGCGGCUCGAGCCCGGGUAAGUGUAAUUAGUCUGCAUGCCGCCGGGCGCCAUGCCUGCAGGUCGACUCUAGAAAACAUG,binding signal,PUM1 PUF domain R3-RSL,2.55 log2 enrichment (interaction score)
same,binding signal,PUM1 PUF domain R3-QRG,2.4 log2 enrichment (interaction score)
same,binding signal,PUM1 PUF domain R3-RAD,4.21 log2 enrichment (interaction score)
same,binding signal,PUM1 PUF domain R3-FYA,4.01 log2 enrichment (interaction score)
GGCUAGAACUAGUGGAUCCCCCGGCGCCCGGCGGCUCGAGCCCGGGUAAGUGUGAAUAGUCUGCAUGCCGCCGGGCGCCAUGCCUGCAGGUCGACUCUAGAAAACAUG,binding signal,PUM1 PUF domain R5-ERL,1.92 log2 enrichment (interaction score)
GGCUAGAACUAGUGGAUCCCCCGGCGCCCGGCGGCUCGAGCCCGGGUAAGUGUAAGUAGUCUGCAUGCCGCCGGGCGCCAUGCCUGCAGGUCGACUCUAGAAAACAUG,binding signal,PUM1 PUF domain R3-WFE,3.04 log2 enrichment (interaction score)
same,binding signal,PUM1 PUF domain R3-QRG,3.07 log2 enrichment (interaction score)
same,binding signal,PUM1 PUF domain R3-TTE,5.3 log2 enrichment (interaction score)
GGCUAGAACUAGUGGAUCCCCCGGCGCCCGGCGGCUCGAGCCCGGGUAAGUGUAAAUAGUCUGCAUGCCGCCGGGCGCCAUGCCUGCAGGUCGACUCUAGAAAACAUG,binding signal,PUM1 PUF domain R5-KMW,1.25 log2 enrichment (interaction score)
same,binding signal,PUM1 PUF domain R6-FRI,3.38 log2 enrichment (interaction score)
same,binding signal,PUM1 PUF domain R4-ALY,3.56 log2 enrichment (interaction score)
same,binding signal,PUM1 PUF domain R5-ERL,5.49 log2 enrichment (interaction score)
same,binding signal,PUM1 PUF domain R6-LWM,4.73 log2 enrichment (interaction score)
same,binding signal,PUM1 PUF domain R6-NHW,2.25 log2 enrichment (interaction score)
same,binding signal,PUM1 PUF domain R4-PWV,6 log2 enrichment (interaction score)
same,binding signal,PUM1 PUF domain R4-APG,4.82 log2 enrichment (interaction score)
same,binding signal,PUM1 PUF domain R8-RHM,4.13 log2 enrichment (interaction score)
GGCUAGAACUAGUGGAUCCCCCGGCGCCCGGCGGCUCGAGCCCGGGUAAGUGUAUAUAGUCUGCAUGCCGCCGGGCGCCAUGCCUGCAGGUCGACUCUAGAAAACAUG,binding signal,PUM1 PUF domain R4-PWV,6.68 log2 enrichment (interaction score)
same,binding signal,PUM1 PUF domain R4-APG,4.91 log2 enrichment (interaction score)
GGCUAGAACUAGUGGAUCCCCCGGCGCCCGGCGGCUCGAGCCCGGGUAAGUGUACAUAGUCUGCAUGCCGCCGGGCGCCAUGCCUGCAGGUCGACUCUAGAAAACAUG,binding signal,PUM1 PUF domain R4-PWV,5.39 log2 enrichment (interaction score)
same,binding signal,PUM1 PUF domain R4-APG,0.78 log2 enrichment (interaction score)
GGCUAGAACUAGUGGAUCCCCCGGCGCCCGGCGGCUCGAGCCCGGGUAAGUGUCAAUAGUCUGCAUGCCGCCGGGCGCCAUGCCUGCAGGUCGACUCUAGAAAACAUG,binding signal,PUM1 PUF domain R5-KMW,3.19 log2 enrichment (interaction score)
same,binding signal,PUM1 PUF domain R5-KTV,2.38 log2 enrichment (interaction score)
same,binding signal,PUM1 PUF domain R5-ERL,3.87 log2 enrichment (interaction score)
same,binding signal,PUM1 PUF domain R5-RGM,2.26 log2 enrichment (interaction score)
GGCUAGAACUAGUGGAUCCCCCGGCGCCCGGCGGCUCGAGCCCGGGUAAGUGUUAAUAGUCUGCAUGCCGCCGGGCGCCAUGCCUGCAGGUCGACUCUAGAAAACAUG,binding signal,PUM1 PUF domain R5-KNW,2.79 log2 enrichment (interaction score)
same,binding signal,PUM1 PUF domain R5-RGM,3.6 log2 enrichment (interaction score)
